Sampled rows, rich in hits. Any-hit rate of the full collection: about 6%.
TSHR agonist: activates the human thyroid stimulating hormone receptor | hit rate 0.48% among 73,000 | P16473 | HEK293-CNG-TSHR cells (CNG channel as cAMP sensor), membrane potential dye, cAMP | Potency, µM (series often up to 57.1 µM), without a hit: top-dose activation, hits mostly activators; active = well fitted activation curve with a large enough effect in the main read-out, with a control signal flat, not every such curve was filed as active; inconclusive = small, poorly fitted or top-dose-only effect, or a change in a side signal; inactive = no such curve, though single readings can be large or run the other way; % of control where 0% means no effect;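 also: the control signal comes from parental cells without the receptor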
Target sequence (P16473 whole entry, looked up): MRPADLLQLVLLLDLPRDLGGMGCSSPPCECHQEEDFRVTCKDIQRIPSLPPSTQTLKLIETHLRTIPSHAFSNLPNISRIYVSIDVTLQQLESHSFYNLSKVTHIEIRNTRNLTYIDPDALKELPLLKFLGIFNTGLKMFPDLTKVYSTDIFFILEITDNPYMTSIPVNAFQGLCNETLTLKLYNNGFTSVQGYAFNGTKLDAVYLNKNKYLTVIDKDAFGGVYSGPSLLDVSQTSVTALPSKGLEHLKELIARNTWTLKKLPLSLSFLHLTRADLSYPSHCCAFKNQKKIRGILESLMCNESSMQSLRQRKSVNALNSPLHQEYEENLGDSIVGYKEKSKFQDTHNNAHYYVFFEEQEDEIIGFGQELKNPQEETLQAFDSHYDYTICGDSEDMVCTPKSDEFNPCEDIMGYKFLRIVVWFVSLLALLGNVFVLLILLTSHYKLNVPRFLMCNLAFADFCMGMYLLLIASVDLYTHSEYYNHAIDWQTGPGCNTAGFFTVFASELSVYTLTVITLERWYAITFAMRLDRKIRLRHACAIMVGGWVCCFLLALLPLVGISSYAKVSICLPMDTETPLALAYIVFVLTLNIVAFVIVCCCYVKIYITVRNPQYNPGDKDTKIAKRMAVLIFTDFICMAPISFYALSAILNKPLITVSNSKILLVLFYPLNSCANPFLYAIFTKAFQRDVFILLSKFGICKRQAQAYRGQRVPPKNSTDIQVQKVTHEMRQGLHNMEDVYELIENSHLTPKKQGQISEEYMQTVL
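HEK 293 cells stably expressing TSHR and a modified CNG channel, with CNG-only parental cells as counterscreen, were preloaded 60 min at room temperature with membrane potential dye containing 100 uM RO 20-1724. Compound exposure was 30 min, and depolarization was read as fluorescence at 590 nm.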
CRE-bla Fsk: modulators of forskolin-stimulated CRE signaling in CHO cells. Potency, µM (highest dose often 38.2 µM), for the others: top-dose activity change, negative = inhibition, hits mostly activators. CHO CRE-bla reporter (cAMP response element driving beta-lactamase), forskolin EC10, beta-lactamase ratio. hit rate 2.5% among 71,000; active = well fitted activation curve with a large enough effect in the signal ratio, with a control signal flat, not every such curve was filed as active; inconclusive = small, poorly fitted or top-dose-only effect, or effect the other way, or a change in a side signal; the % refers to the signal ratio; also: % of control where 0% means no effect
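qHTS titration format; CRE-bla CHO reporter; stimulus EC10 NKH 477, a water-soluble forskolin. Read: CCF4 460/530 nm ratio. Potency expressed as AC50 for activators or inhibitors.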
ERK AVP inh: inhibitors of vasopressin-stimulated ERK signaling pathway; HEK293-V1b, vasopressin-stimulated pERK AlphaScreen; Potency, µM (highest dose often 57.5 µM), without a hit: at the highest dose activity, negative = inhibition, usual class: inhibitors; hit rate 0.99% among 72,000; AID 995; also: % is scaled to controls: 0 for no effect and ±100 for the full control effect; nearly all actives have a fitted effect of over 55% in size
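qHTS, compounds titrated on V1b-expressing HEK293 cells. Preincubation 30 min at 37C, vasopressin 25 nM for 5 min, lysis 10 min, bead incubation 5 hr at room temperature.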
HEK293 cAMP ctrl: raises cAMP in parental HEK293 cells, TSHR agonist counter-screen; Potency, µM (top dose mostly 57.1 µM), for inactives: at the top dose activation, hits mostly activators; parental HEK293 CNG cAMP sensor, membrane potential fluorescence; hit rate 2.5% among 73,000; also: % of control where 0% means no effect; nearly all actives have a fitted effect of over 55% in size
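Counterscreen for endogenous-receptor signalling: CNG-channel HEK 293 cells report cAMP rise by membrane depolarization. After 60 min dye equilibration with 100 uM RO 20-1724, compounds incubated 30 min before bottom-read fluorescence at 590 nm.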
* = called active by the depositor; ? = inconclusive; . = no result shown; [ ] = dose if it differs, or a comment. Unless noted, calls follow the shape of the dose curve; as a rule, active = well fitted curve in the direction sought with a large enough effect; inconclusive = small, poorly fitted or top-dose-only effect, or another doubt; inactive = no such curve, though single readings can be large; an effect the other way counts as inactive or inconclusive. Potency is read from the fitted curve at half-maximal effect.

SMILES	TSHR agonist	CRE-bla Fsk	ERK AVP inh	HEK293 cAMP ctrl
CCc1nnc(NC(=O)CSc2nnc(-c3ccc(O)cc3)n2-c2ccccc2)s1	6.0%	4.6%	-19.7%	3.0%
Cn1cc(C2=C(c3cn(CCCSC(=N)N)c4ccccc34)C(=O)NC2=O)c2ccccc21	?	.	2µM*	-44.2%
COc1ccc(C(c2nnnn2C2CCCC2)N2CCC(C)CC2)cc1 (centres undefined)	?	2.2%	7.7%	20µM*
Cn1c(CCCOc2ccc(Cl)cc2Cl)nnc1SCC(=O)Nc1nccs1	?	-7.2%	31.6µM*	?
COCc1cc(C)nc(SCC(=O)Nc2ccc3c(c2)OCO3)c1C#N	4.8%	?	-5.7%	2.4%
COc1cc(C(=O)Oc2c(CN3CCOCC3)cc(Cl)c3cccnc23)cc(OC)c1OC	10.2%	7.94µM*	?	2.1%
CSc1ccc(S(=O)(=O)Nc2c(C)cccc2C)cc1	?	-6.8%	13.3%	?
COc1ccc(C[C@@](C)(N)C(=O)O)cc1OC	17.5%[25.6 µM]	-2.6%[17.1 µM]	1.1%[25.7 µM]	-2.4%[25.6 µM]
COc1ccccc1CN1CCCC2(CCN(C(=O)c3cccn3C)CC2)C1	21.4%	-2.1%	-10.2%	23.9%
COc1ccc(/C=C/N(CCc2ccc(OC)c(OC)c2)C(=O)C(F)(F)F)cc1	20.4%[11.4 µM]	.	17.5%[11.5 µM]	28.7%[11.4 µM]
COc1cccc(-n2c(SCC(=O)Nc3cc(C)on3)nc3c([nH]c4ccccc43)c2=O)c1	18.7%	3.98µM*	.	7.1%
CCc1nc(N2CCCC2C(=O)O)c2oc3ccccc3c2n1 (centres undefined)	-1.1%	?	-17.7%	2.5%
CCC/C=C(\CCC)C(NP(=O)(c1ccccc1)c1ccccc1)c1ccc(C(F)(F)F)cc1 (centres undefined)	?	-8.1%	-2.0%	3.98µM*
Cc1n[nH]c(C)c1S(=O)(=O)N1CCCC(C(=O)NC2CCCCC2)C1 (centres undefined)	?	3.1%	-5.1%	10µM*
CN(C)c1ncc2nc(-c3ccccc3)c(=O)n(C[C@H]3CCCO3)c2n1	15.2%	3.98µM*	-8.1%	20.4%
CN1/C(=C\C(=O)c2ccco2)C(C)(C)c2ccccc21	?	?	?	20µM*
Cc1cccn2c(=O)c3cc(C#N)c(=O)n(Cc4cccnc4)c3nc12	-5.7%	6.31µM*	-18.3%	-0.8%
c1ccc2c(c1)Cn1nnnc1-2	2.5%	2.3%	-14.4%	2.7%
c1csc(CNc2ncnc3sccc23)c1	?	-9.6%	-19.8%	?
CCC[C@H]1C[C@H](C(=O)N[C@@H]([C@H]2O[C@@H](SC)[C@@H](O)[C@@H](O)[C@@H]2O)[C@H](C)Cl)N(C)C1	-11.3%[25.6 µM]	5.2%[17.1 µM]	10.0%[25.7 µM]	-2.6%[25.6 µM]
C=CCN1C(=O)/C(=C2/Sc3ccccc3N2CCCS(=O)(=O)O)SC1=S	-6.9%	23.8%	-23.4%	-13.8%
Cc1ccc(C)c(OCC(=O)Nc2nonc2NC(=O)COc2cc(C)ccc2C)c1	?	9.1%	-11.5%	25.1µM*
CCc1nc(N)c(C#N)c(-c2ccncc2)c1C	2.8%	?	?	-4.0%
CCn1nc(NC(=O)c2ccncc2)c2cc3ccccc3nc21	-14.3%	6.31µM*	-24.3%	26.8%
COc1ccc(-c2noc(CCCc3ccccc3)n2)cc1OC	27.1%	?	37.8%	24.8%
SMILES	TSHR agonist	CRE-bla Fsk	ERK AVP inh	HEK293 cAMP ctrl
Cn1c(=O)[nH]c(=O)c2c1nc(CN1CCN(c3cccc(Cl)c3)CC1)n2CCCc1ccccc1	.	7.94µM*	.	8.4%
Cn1c(=O)c2c(nc(CN3CCN(c4cccc(Cl)c4)CC3)n2CCc2ccccc2)n(C)c1=O	?	?	2.3%	7.94µM*
CN(C)CCCn1cc(C2=C(c3c[nH]c4ccccc34)C(=O)NC2=O)c2ccccc21	?	?	0.794µM*	-52.9%
COc1ccc2c3c([nH]c2c1)[C@H]1C[C@@H]2[C@@H](C[C@@H](O)[C@H](OC)[C@H]2C(=O)O)CN1CC3	?	-5.6%[7.6 µM]	2.8%[11.5 µM]	?
Cn1c(=O)c2c(nc(Br)n2CCCc2ccccc2)n(C)c1=O	25.8%	?	-22.3%	29.2%
Cn1cccc1C(=O)N1CCC2(CC1)CCN(c1ccncc1)CC2	4.2%	13.7%	-17.5%	6.2%
c1ccc2c(c1)Cn1c-2nc2ccccc21	?	8.5%	-3.3%	15.8µM*
O=c1onc2cnc3ccccc3n12	13.3%	?	40.9%	2.2%
CN1CCN(c2ncc3nc(-c4cn(C)c5ccccc45)c(=O)n(C[C@H]4CCCO4)c3n2)CC1	-2.2%	?	26.3%	-3.4%
COc1ccc(-c2noc(CSc3nc(-c4ccccc4)cc(=O)[nH]3)n2)cc1OC	15.8µM*	?	?	5.9%
CN1/C(=C\C(=O)COC(=O)C2COc3ccccc3O2)C(C)(C)c2ccccc21 (centres undefined)	16.1%	?	-1.7%	3.0%
C[C@@H](C(=O)NCC1CC1)[C@H]1C[C@]1(C)[C@H](NC(=O)OCc1ccccc1)c1ccccc1	?	-12.5%	-6.3%	10µM*
Cc1ccc(-n2c(C)cc(C(=O)CSc3nncs3)c2C)cc1	?	23.1%	6.9%	25.1µM*
CN[C@@H]1[C@H](O[C@H]2[C@@H](O[C@@H]3[C@@H](O)[C@@H](O)[C@@H](N=C(N)N)[C@@H](O)[C@@H]3N=C(N)N)O[C@@H](C)[C@]2(O)CO)O[C@H](CO)[C@@H](O)[C@@H]1O	-27.3%[25.6 µM]	3.3%[17.1 µM]	0.4%[25.7 µM]	4.5%[25.6 µM]
CC(C)CNC(=O)O	1.6%[11.4 µM]	5.1%[7.6 µM]	7.0%[11.5 µM]	-0.5%[11.4 µM]
COc1ccc(CNc2ncnc3ccc(-c4ccccc4C#N)cc23)c(OC)c1	28.5%	3.16µM*	-13.7%	28.0%
COc1ccc(-c2noc(-c3ccccc3C(=O)NCc3ccco3)n2)cc1OC	42.8%	14.6%	-17.1%	27.1%
CCC=O	3.7%	-6.5%	?	11.9%
CC1CC(C)CN(Cc2nc3c(c(=O)n(C)c(=O)n3C)n2Cc2ccccc2Cl)C1 (centres undefined)	-2.9%	4.7%	.	16.6%
O=C(c1csnn1)N1CCC2(CC1)CCN(c1ccccn1)CC2	8.1%	4.6%	-17.2%	14.0%
Nc1nc(N2CCCCC2)nc2ccccc12	9.7%	12.0%	2.7%	9.5%
O=C(Nc1ccccc1)N1CCCC2(CCN(C(=O)c3csnn3)CC2)C1	?	-3.4%	6.9%	?
CCCCn1c(CN2CCN(c3cccc(Cl)c3)CC2)nc2c1c(=O)[nH]c(=O)n2C	?	10µM*	6.5%	?
C/C(NC(=O)c1ccccc1)=C1/C(=O)CC2C1C2(C)C (centres undefined)	?	?	-0.2%	3.98µM*
COc1cccc(OCCSc2nnc3sc4ccccc4n23)c1	?	14.7%	-0.4%	15.8µM*
COc1ccc(C(=O)N2CCC3(CCCN(c4ncccn4)C3)CC2)cc1	13.7%	2.1%	6.3%	3.9%
CCc1nnc(NC(=O)CSc2nnc(-c3ccoc3C)n2CC(C)C)s1	-7.7%	8.3%	16.4%	-21.2%
CCN(CC)CCCn1c(=S)[nH]c2ccccc2c1=O	-0.9%	-3.9%	-17.0%	17.5%
COc1ccc(-c2noc(Cc3ccc(Cl)cc3)n2)cc1OC	25.1µM*	?	94.4%	28.8%

From PubChem BioAssay
